# In article PMC5540273 (PLoS ONE, 2017):
# Assays:
# Conditions in all cases: concentration: 1 μM, replicates: in singlicate; n = 1
# [1] = tested on: CSF1R-autoinhibited
# [2] = tested on: CSF1R
# [3] = tested on: CSK
# [4] = tested on: CSNK1A1L
# [5] = tested on: CSNK1A1
# [6] = tested on: CSNK1D
# [7] = tested on: CSNK1E
# [8] = tested on: CSNK1G1
# [9] = tested on: CSNK1G2
# [10] = tested on: CSNK1G3
# [11] = tested on: CSNK2A1
# [12] = tested on: CSNK2A2
# [13] = tested on: T1, CTK
# T1 construct: gene MATK
# [14] = tested on: DAPK1
# [15] = tested on: DAPK2
# [16] = tested on: DAPK3
# [17] = tested on: T2, DCAMKL1
# T2 construct: gene DCLK1
# [18] = tested on: T3, DCAMKL2
# T3 construct: gene DCLK2
# [19] = tested on: T4, DCAMKL3
# T4 construct: gene DCLK3
# [20] = tested on: DDR1
# 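Note: KINOMEscan kinase panel screen.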
SMILES,%Inh [1] [%],%Inh [2] [%],%Inh [3] [%],%Inh [4] [%],%Inh [5] [%],%Inh [6] [%],%Inh [7] [%],%Inh [8] [%],%Inh [9] [%],%Inh [10] [%],%Inh [11] [%],%Inh [12] [%],%Inh [13] [%],%Inh [14] [%],%Inh [15] [%],%Inh [16] [%],%Inh [17] [%],%Inh [18] [%],%Inh [19] [%],%Inh [20] [%]
Cn1cc(-c2ccc3c(c2)CCN3C(=O)Cc2cccc(C(F)(F)F)c2)c2c(N)ncnc21 [GSK2606414],0,6,0,14,0,8,0,0,0,17,1,1,18,3,0,89,8,0,0,99.7
Fc1ccc(Nc2nccc(-c3c(-c4ccc(Cl)cc4)nn4ncccc34)n2)cc1F [GW829058],0,14,28,3,32,60,22,0,2,0,0,24,30,1,0,8,25,11,0,87
CC(=O)Nc1n[nH]c2ncc(-c3ccccc3)cc12 [SB-548492],0,19,3,21,0,0,34,0,0,4,20,25,38,100,1,0,36,15,0,0
CN1c2ccc(-c3ccc(C(=O)NCCO)cc3)cc2-c2[nH]ncc2S1(=O)=O,25,0,9,7,4,5,3,0,0,6,25,47,0,32,36,31,26,12,2,0
FC(F)(F)c1ccc(-c2nn3ncccc3c2-c2ccnc(Nc3cccc(C(F)(F)F)c3)n2)cc1 [GW828205],0,0,0,5,30,24,17,2,3,2,0,0,0,0,0,1,34,0,22,86
O=C(Nc1n[nH]c2nc(-c3ccco3)c(Br)cc12)c1ccc(CN2CCCC2)cc1.O=C(O)[C@H](O)[C@@H](O)C(=O)O [SB-742352],0,71,0,0,0,0,0,0,0,0,0,29,15,0,0,0,0,0,28,19
O=c1cc(N2CCOCC2)nc2n(Cc3cccc(Cl)c3)ccn12 [GSK2296823],0,1,0,12,42,19,34,10,0,23,0,0,22,0,0,7,17,12,0,21
CCc1nc(-c2cccc(C)c2)c(-c2ccnc(NC(=O)c3ccccc3)c2)s1,11,11,1,39,81,89,82,0,3,0,12,29,0,23,0,0,11,6,0,0
Nc1n[nH]c2nnc(-c3ccccc3)cc12 [SB-517389],0,18,0,10,0,6,28,7,0,17,0,16,0,28,0,17,11,0,29,9
